According to PubChem BioAssay:
Values without a mark were called inactive.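 Rule for the calls: active = inhibition at or above 50% relative to wild type and mutant plate controls; inactive = inhibition below 50%.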

Test: inhibitors of Chlamydomonas gravitaxis, primary screen, whole organism, Chlamydomonas reinhardtii, WT vs cilia-less mutant, absorbance, 96-well (AID 463189);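 note: 0% = wild type cc124 cells in DMSO and 100% = ciliumless bld1 mutant cells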
Conditions: OD600 absorbance, 2 days, at 10 µM, stronger effect = higher value

Compared with `Cc1ccc(=O)n(-c2ccccc2)c1`, `Cc1cccc(/C=C/c2ccccc2)n1` is higher in inhibition: 4.35% for the first, 27.5% for the second.

First: CC(N=C(NC#N)Nc1ccncc1)C(C)(C)C (stereo not given)
Second: CN1CCC[C@H]1c1cccnc1
The inhibition of the first is lower: -9.18% for the first, 0.862% for the second.

Compared with `O=C(O)C1CCCN(CCC=C(c2ccccc2)c2ccccc2)C1` (stereo not given), `C=CCN1CCc2c(cc(O)c(O)c2Cl)C(c2ccccc2)C1` (stereo not given) is lower in inhibition: 11.4% for the first, -7.02% for the second.

Compared with `C=CC1(C)CC(=O)C2(O)C(C)(O1)C(OC(C)=O)C(O)C1C(C)(C)CCC(O)C12C` (stereo not given), `C[C@H]1CC2C3CCC4=CC(=O)C=C[C@]4(C)[C@@]3(Cl)[C@@H](O)C[C@]2(C)[C@@]1(O)C(=O)CO` (stereo not given in full) is lower in inhibition: -1.2% for the first, -2.71% for the second.

Going from `Oc1cc2c(cc1O)C(c1ccccc1)CNCC2` (stereo not given) to `CN1CCc2cccc3c2C1Cc1ccc(O)c(O)c1-3` (stereo not given), the inhibition falls from -4.78% to -7.51%.

Compared with `O=c1[nH]cnc2[nH]ncc12`, `NNc1nncc2ccccc12` is lower in inhibition: 6.04% for the first, -2.73% for the second.

First: CC1CCN=C(N)S1 (stereo not given)
Second: Cn1c(=O)c2[nH]c(C3CCCC3)nc2n(C)c1=O
The inhibition of the first is higher: 0.783% for the first, -2.05% for the second.

Going from `CCCC(CCC)C(=O)O` to `CN=C(N)NCCC[C@H](N)C(=O)O`, the inhibition rises from 2.56% to 3.39%.

First: NCCc1ccc(O)c(O)c1
Second: CC(=O)NCCc1ccc(O)c(O)c1
The inhibition of the first is lower: -0.97% for the first, 5.98% for the second.

First: CC[C@H](C)C(=O)O[C@H]1CCC=C2C=C[C@H](C)[C@H](CC[C@@H]3C[C@@H](O)CC(=O)O3)[C@H]21
Second: CCNC(=O)[C@H]1O[C@@H](n2cnc3c(N)nc(NCCc4ccc(CCC(=O)O)cc4)nc32)C(O)[C@H]1O (stereo not given in full)
The inhibition of the first is higher: 9.46% for the first, 3.28% for the second.

Going from `Cn1ccnc1` to `NC(N)=[N+]1CCc2ccccc2C1`, the inhibition falls from 9.19% to -2.7%.

Going from `N[C@H](CCC(=O)NCS(=O)(=O)O)C(=O)O` to `NC(=O)C(=O)O`, the inhibition falls from 4.82% to 0.681%.

Going from `CC(C)=CCC/C(C)=C/CC/C(C)=C/CSc1ccccc1C(=O)O` to `CCCCCCN(CCCCCC)C(=O)Cc1c(-c2ccc(F)cc2)[nH]c2ccccc12`, the inhibition rises from -8.73% to 8.52%.

Compared with `c1cc(CN2CCCCC2)cc(OCCCNc2nc3ccccc3s2)c1`, `NC(=Nc1ccccc1)NC(=O)c1nc(Cl)c(N)nc1N` is lower in inhibition: 26.8% for the first, -0.27% for the second.

First: O=[N+]([O-])c1ccc(CSc2ncnc3c2ncn3[C@@H]2O[C@H](CO)[C@H](O)C2O)cc1 (stereo not given in full)
Second: CSc1nc(N)c2ncn([C@@H]3O[C@H](COP(=O)(O)OP(=O)(O)OP(=O)(O)O)[C@H](O)C3O)c2n1 (stereo not given in full)
The inhibition of the first is higher: -2.08% for the first, -3.46% for the second.

First: NCC(O)(CS(=O)(=O)O)c1ccc(Cl)cc1 (stereo not given)
Second: N=C(N)c1ccc(N)cc1
The inhibition of the first is higher: 30.8% for the first, 28.5% for the second.

Going from `Nc1c(S(=O)(=O)O)cc(Nc2ccc(Nc3nc(Cl)nc(Nc4ccc(S(=O)(=O)O)cc4)n3)c(S(=O)(=O)O)c2)c2c1C(=O)c1ccccc1C2=O` to `O=c1c(-c2ccc(O)cc2)coc2cc(O)ccc12`, the inhibition falls from 8.09% to -7.57%.

Compared with `CC(=O)N[C@@H](Cc1c[nH]c2ccccc12)C(=O)OCc1cc(C(F)(F)F)cc(C(F)(F)F)c1`, `O=C1c2c(O)cc(O)cc2OC(c2ccc(O)c(O)c2)C1O` (stereo not given) is lower in inhibition: -0.535% for the first, -16.9% for the second.

First: NC(N)=NCCSSCCN=C(N)N
Second: CC(C)CN(C)c1nc(N)c(C(=O)N=C(N)N)nc1Cl
The inhibition of the first is lower: -8.7% for the first, -3.31% for the second.

First: CCCCCCCCCCCCCCCCCC(=O)NCC(COP(=O)([O-])OCC[N+](C)(C)C)OCC (stereo not given)
Second: NCCS(=O)O
The inhibition of the first is higher: 9.71% for the first, 4.12% for the second.
